Records with an inconclusive call do not appear. Calls of active or inactive are those of the source. Calls come from the whole dose curve; as a rule, active = well fitted inhibition curve with a large enough effect; inconclusive = small, poorly fitted or top-dose-only effect; inactive = flat fitted curve, though single readings scatter.

The experiment can be described thus: Identification of antibody-drug conjugate (ADC) payloads which are substrates of ATP-binding cassette drug efflux transporters: ABCG2-HEK293-R5 cell line. To be noted: ABCG2-HEK293-R5 viability, CellTiter-Glo ATP luminescence, 48 h. The text has this: Antibody-drug conjugates (ADCs) feature an antibody recognizing a specific protein joined to a potent toxic payload. Numerous antibody-drug conjugates have received FDA approval; however, clinical resistance arises. Resistance mechanisms include decreased expression or mutation of the antibody target, impaired payload release, or increased expression of ATP-binding cassette (ABC) efflux transporters associated with multidrug resistance. We therefore sought to characterize the interaction of ABC multidrug transporters with ADC payloads. We performed a high-throughput screen with 27 common ADC payloads using cells lines expressing ABC transporters P-glycoprotein (P-gp, encoded by ABCB1) or ABCG2 (encoded by ABCG2). Confirmatory assays were also performed using cells transfected to express P-gp, ABCG2, or MRP1 (encoded by ABCC1). Several commonly used ADC payloads were substrates of P-gp, including calicheamicin gamma1, monomethyl auristatin E, DM1, and DM4. All the pyrrolobenzodiazepines tested - SJG136, SGD-1882, SG2057, and SG3199 - were substrates of P-gp, ABCG2, and MRP1. […] These findings highlight the risk of transporter-mediated resistance with certain ADC payloads and underscore the importance of selecting payloads that evade ABC transporter recognition in future ADC development.
HEK-293 cells were transfected with empty vector (pcDNA) or vector containing the human ABCB1 (MDR-19), ABCG2 (R-5), or ABCC1 gene (MRP1) and were maintained in EMEM with 2 mg/mL G418 added to maintain transporter expression. The HeLa derivative KB-3-1 and the P-gp overexpressing KB-8-5-11 subline were maintained in DMEM; KB-8-5-11 additionally received 100 ng/mL colchicine. H460 parental cells were obtained from the Division of Cancer Treatment and Diagnosis Tumor Repository, National Cancer Institute at Frederick, MD and were cultured in RPMI. The ABCG2 expressing subline H460 MX20 was generated by selecting H460 cells in 20 nM mitoxantrone. Media in all cases was supplemented with 10% FBS and 1% penicillin-streptomycin. We explored 27 common ADC payloads, in two orthogonal, paired cell line sets-a drug selected and transfected set for each transporter--to identify substrates of the ABC transporters P-gp and ABCG2. Compounds were sourced from Levena Biopharma (San Diego, CA), Selleck Chem (Houston, TX), ChemieTek (Indianapolis, IN), or Microsource Discovery Systems (Gaylordsville, CT). Screening was performed as previously described. Briefly, cells were plated at a density of 500 cells/well in 1536 well plates with compounds added using a 1536-head pin tool (Kalypsys, San Diego CA). Cells were incubated with cytotoxic drugs and processed with CellTiter Glo reagent (Promega, Madison, WI) to determine viability after 48 hours. […]
(In general: ATP-based viability assays read luminescence as a measure of living cells.)
Consider `CC[C@@]1(O)C(=O)OCc2c1cc1n(c2=O)Cc2cc3ccccc3nc2-1`, for which the Potency was 13.4 nM (active).
The same measure for `CC[C@H](C)[C@@H]([C@@H](CC(=O)N1CCC[C@H]1[C@H](OC)[C@@H](C)C(=O)N[C@H](C)[C@@H](O)c1ccccc1)OC)N(C)C(=O)[C@@H](NC(=O)[C@H](C(C)C)N(C)C)C(C)C`: 8.4 nM (active); for `COc1cc2cc(C(=O)N3C[C@@H](CCl)c4c3cc(O)c3ccccc43)[nH]c2c(OC)c1OC`: 21.2 nM (active); for `COc1cc2cc(c1Cl)N(C)C(=O)C[C@H](OC(=O)[C@H](C)N(C)C(=O)CCC(C)(C)S)[C@]1(C)OC1[C@H](C)C1C[C@@](O)(NC(=O)O1)[C@H](OC)/C=C/C=C(\C)C2` (some centres undefined): 2.4 nM (active).

The values above are taken from PubChem BioAssay AID2061323 (National Center for Advancing Translational Sciences (NCATS), 2025).
